Laboratory results taken from article PMC8384837, “Expanding the binding specificity for RNA recognition by a PUF domain”.

Legend:
Assay in all cases: yeast three-hybrid, YBZ-1, SC-Leu-His + 0.5 mM 3-AT, 4 days
Conditions in all cases: tags: N-Gal4 AD-HA kept; label: inside an RPR1-promoter hybrid RNA with tandem MS2 sites; ssRNA
PUM1 PUF domain R1-SFK = PUM1 PUF domain R1-SFK (Homo sapiens, UniProt Q14671 828-1176, R864F;Q867K)
In short: (§1)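 The interaction score is the logarithmic change in variant frequency from input to selection. It uses log2, with a pseudocount of 1 for absent variants, and frequencies came from PCR-amplified, Illumina-sequenced repeat regions. The libraries were Pumilio-1 PUF domains randomized at the three base-contacting residues per repeat, co-expressed with matching RNA elements in strain YBZ-1 (LexA–MS2 coat fusion, HIS3 reporter). Plating lasted four days on SC-Leu (input) or SC-Leu-His + 0.5 mM 3-AT (selection).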

PUM1 PUF domain R5-NSI = PUM1 PUF domain R5-NSI (Homo sapiens, UniProt Q14671 828-1176, C1007N;R1008S;Q1011I)
In short: as §1

PUM1 PUF domain R7-RQR = PUM1 PUF domain R7-RQR (Homo sapiens, UniProt Q14671 828-1176, S1079R;N1080Q;E1083R)
In short: as §1

PUM1 PUF domain R7-TMG = PUM1 PUF domain R7-TMG (Homo sapiens, UniProt Q14671 828-1176, S1079T;N1080M;E1083G)
In short: as §1

PUM1 PUF domain R1-QLT = PUM1 PUF domain R1-QLT (Homo sapiens, UniProt Q14671 828-1176, S863Q;R864L;Q867T)
In short: as §1

PUM1 PUF domain R3-LHY = PUM1 PUF domain R3-LHY (Homo sapiens, UniProt Q14671 828-1176, C935L;R936H;Q939Y)
In short: as §1

PUM1 PUF domain R3-RRE = PUM1 PUF domain R3-RRE (Homo sapiens, UniProt Q14671 828-1176, C935R;Q939E)
In short: as §1

PUM1 PUF domain R4-KSQ = PUM1 PUF domain R4-KSQ (Homo sapiens, UniProt Q14671 828-1176, N971K;H972S)
In short: as §1

PUM1 PUF domain R4-DFV = PUM1 PUF domain R4-DFV (Homo sapiens, UniProt Q14671 828-1176, N971D;H972F;Q975V)
In short: as §1

PUM1 PUF domain R6-GFM = target: T1, PUM1 PUF domain R6-GFM (Homo sapiens, UniProt Q14671 828-1176, N1043G;Y1044F;Q1047M)
T1 sequence: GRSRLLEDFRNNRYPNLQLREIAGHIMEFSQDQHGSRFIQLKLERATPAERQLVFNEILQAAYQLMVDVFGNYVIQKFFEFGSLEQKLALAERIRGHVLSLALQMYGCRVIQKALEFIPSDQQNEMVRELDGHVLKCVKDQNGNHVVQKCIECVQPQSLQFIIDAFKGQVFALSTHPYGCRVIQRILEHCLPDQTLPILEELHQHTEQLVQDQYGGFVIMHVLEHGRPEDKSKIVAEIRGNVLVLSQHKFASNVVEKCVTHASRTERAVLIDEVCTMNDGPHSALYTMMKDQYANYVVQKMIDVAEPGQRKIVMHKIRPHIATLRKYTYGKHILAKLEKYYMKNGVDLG
In short: as §1

PUM1 PUF domain R7-RQR, sequence (Q14671 828-1176 S1079R/N1080Q/E1083R): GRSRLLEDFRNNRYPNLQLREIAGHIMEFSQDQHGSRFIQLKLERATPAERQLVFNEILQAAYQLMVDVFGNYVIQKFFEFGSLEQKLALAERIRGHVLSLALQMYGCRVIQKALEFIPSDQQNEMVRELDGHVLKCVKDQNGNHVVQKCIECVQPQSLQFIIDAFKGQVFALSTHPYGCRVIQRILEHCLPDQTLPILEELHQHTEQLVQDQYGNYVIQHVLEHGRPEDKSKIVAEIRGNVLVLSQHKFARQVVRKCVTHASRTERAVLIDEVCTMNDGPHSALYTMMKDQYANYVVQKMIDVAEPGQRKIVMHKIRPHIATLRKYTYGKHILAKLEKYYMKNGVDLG
PUM1 PUF domain R5-NSI, sequence (Q14671 828-1176 C1007N/R1008S/Q1011I): as the sequence (Q14671 828-1176 S1079R/N1080Q/E1083R) above, with C180N, R181S, Q184I, R252S, Q253N, R256E counted along it
PUM1 PUF domain R7-TMG, sequence (Q14671 828-1176 S1079T/N1080M/E1083G): as the sequence (Q14671 828-1176 S1079R/N1080Q/E1083R) above, with R252T, Q253M, R256G counted along it

## GGCUAGAACUAGUGGAUCCCCCGGCGCCCGGCGGCUCGAGCCCGGGUAAGUGUAAAUCGUCUGCAUGCCGCCGGGCGCCAUGCCUGCAGGUCGACUCUAGAAAACAUG
PUM1 PUF domain R1-SFK
  binding signal: 6.11 log2 enrichment (interaction score)

## GGCUAGAACUAGUGGAUCCCCCGGCGCCCGGCGGCUCGAGCCCGGGUAAGUGUUAAUAGUCUGCAUGCCGCCGGGCGCCAUGCCUGCAGGUCGACUCUAGAAAACAUG
PUM1 PUF domain R5-NSI
  binding signal: 3.96 log2 enrichment (interaction score)

## GGCUAGAACUAGUGGAUCCCCCGGCGCCCGGCGGCUCGAGCCCGGGUAAGUCUAAAUAGUCUGCAUGCCGCCGGGCGCCAUGCCUGCAGGUCGACUCUAGAAAACAUG
PUM1 PUF domain R7-RQR
  binding signal: 3.17 log2 enrichment (interaction score)

## GGCUAGAACUAGUGGAUCCCCCGGCGCCCGGCGGCUCGAGCCCGGGUAAGUUUAAAUAGUCUGCAUGCCGCCGGGCGCCAUGCCUGCAGGUCGACUCUAGAAAACAUG
PUM1 PUF domain R7-RQR
  binding signal: 4.97 log2 enrichment (interaction score)
PUM1 PUF domain R7-TMG
  binding signal: 2.65 log2 enrichment (interaction score)

## GGCUAGAACUAGUGGAUCCCCCGGCGCCCGGCGGCUCGAGCCCGGGUAAGUGUAAAUUGUCUGCAUGCCGCCGGGCGCCAUGCCUGCAGGUCGACUCUAGAAAACAUG
PUM1 PUF domain R1-QLT
  binding signal: 2.41 log2 enrichment (interaction score)

## GGCUAGAACUAGUGGAUCCCCCGGCGCCCGGCGGCUCGAGCCCGGGUAAGUGUAAUUAGUCUGCAUGCCGCCGGGCGCCAUGCCUGCAGGUCGACUCUAGAAAACAUG
PUM1 PUF domain R3-LHY
  binding signal: 4.13 log2 enrichment (interaction score)
PUM1 PUF domain R3-RRE
  binding signal: 3.8 log2 enrichment (interaction score)

## GGCUAGAACUAGUGGAUCCCCCGGCGCCCGGCGGCUCGAGCCCGGGUAAGUGUAUAUAGUCUGCAUGCCGCCGGGCGCCAUGCCUGCAGGUCGACUCUAGAAAACAUG
PUM1 PUF domain R4-KSQ
  binding signal: 3.81 log2 enrichment (interaction score)

## GGCUAGAACUAGUGGAUCCCCCGGCGCCCGGCGGCUCGAGCCCGGGUAAGUGUAAAUAGUCUGCAUGCCGCCGGGCGCCAUGCCUGCAGGUCGACUCUAGAAAACAUG
PUM1 PUF domain R4-DFV
  binding signal: 6 log2 enrichment (interaction score)
PUM1 PUF domain R6-GFM
  binding signal: 3.52 log2 enrichment (interaction score)

## GGCUAGAACUAGUGGAUCCCCCGGCGCCCGGCGGCUCGAGCCCGGGUAAGUGUACAUAGUCUGCAUGCCGCCGGGCGCCAUGCCUGCAGGUCGACUCUAGAAAACAUG
PUM1 PUF domain R4-DFV
  binding signal: 3.48 log2 enrichment (interaction score)
